# Hits are enriched below; roughly 6.5% of the tested compounds scored in any of these assays.
# HT1080NT lethal – kills 2HG-producing HT-1080-NT fibrosarcoma cells. HT-1080-NT fibrosarcoma viability, CellTiter-Glo ATP luminescence, 48 h. Potency, µM (highest dose often 46.1 µM), without a hit: top-dose activity, negative = less viability, usual class: cytotoxic. actives 1.6% (n = 360,000);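 also: NT is the 2HG producing partner of a matched IDH1 knockdown line; potency is read from the fitted curve at half-maximal effect; 0% = DMSO-treated cells and -100% = media-only wells without cells; nearly all actives have a fitted effect of over 55% in size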
#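 Fibrosarcoma NT cells, 750 per well in 5% FBS RPMI, were exposed to compound for 48 hours. Viability: CellTiter-Glo luminescence.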
# HepG2 viability – kills HepG2 cells in TGF-b inhibitor counter-screen; HepG2 CAGA-GFP viability, ATP luminescence, 18 h; Potency, µM (top dose mostly 46.1 µM), without a hit: top-dose activity change, negative = cytotoxicity, hits mostly cytotoxic; actives 0.76% (n = 410,000); also: potency is read from the fitted curve at half-maximal effect
#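 CellTiter-Glo luminescence gave cytotoxicity after 18 hours at 37 degrees C. The cells were HepG2 CAGA-GFP in 1% FBS DMEM, stimulated with 500 pg/mL TGF-beta after compound addition. %Activity was normalised to no-cell wells (complete cell-killing) and DMSO (no toxicity), and curves were fitted and classified.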
# TGFb inhibitor – inhibitors of TGF-b signaling; HepG2 CAGA-GFP TGF-b/SMAD3 reporter, GFP fluorescence, 18 h; TGF-beta stimulated, 500 pg/mL final; Potency, µM (series often up to 46.1 µM), for the others: top-dose activity, negative = inhibition, actives largely listed as inhibitors; actives 1.2% (n = 410,000); AID 588855; also: potency is read from the fitted curve at half-maximal effect; % is scaled to controls: 0 for no effect and ±100 for the full control effect; nearly all actives have a fitted effect of over 65% in size
#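 First, reporter cells (HEPG2 CAGA-GFP) rested 2 h at 37 degrees C. Next, compounds were pinned in and TGF-beta added to 500 pg/mL final. After 18 h, GFP was imaged per cell and summed per well.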
# IL1B secr inh – blocks inflammasome-driven IL-1 beta release | THP-1 LPS/ATP IL-1B secretion, AlphaLISA, 16 h; stronger effect = lower value | activity change, % at 57.5 µM | actives 4.7% (n = 360,000); in the data active = activity change below about -50%; inconclusive = mostly about -30% to -49%; also: % is scaled to controls: 0 for no effect and ±100 for the full control effect
#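 Secreted IL-1B measured by AlphaLISA bead assay after 16 h compound exposure of THP-1 cells; compounds (final up to 57.5 uM) added 1 h before LPS (250 ng/mL) and ATP (1.25 mM) stimulation; lower signal means less secretion.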
# Giardia killer – kills Giardia lamblia. Giardia lamblia trophozoite viability. activity change, % at 7.66 µM, hits read low. actives 0.15% (n = 340,000). AID 540267; in the data active = activity change below about -80%; inconclusive = between about -30% and that limit;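 also: parasites exposed to compound for two days anaerobically before the ATP read; % is scaled to controls: 0 for no effect and ±100 for the full control effect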
#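 Viability, read as ATP luminescence: trophozoites at 100 cells/well, compound added, 48 hrs anaerobic at 37 deg C, then 15-30 min room-temperature development before reading.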
# HT1080 IDH1KD tx – kills HT-1080 cells with IDH1 knockdown; Potency, µM (top dose mostly 46.1 µM), for the others: top-dose activity, negative = toxicity, usual class: cytotoxic; HT-1080 IDH1 knockdown viability, ATP luminescence, 48 h; actives 2% (n = 360,000); AID 686971;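 also: potency is read from the fitted curve at half-maximal effect; 0% = DMSO wells and -100% = cell-free medium wells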
#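 IDH1KD HT-1080 cells, 750/well, RPMI + 5% FBS; compound pinned after 2 h settling; 48 h, 37 °C; CellTiter-Glo luminescence; % activity normalised to DMSO and no-cell wells; curves fitted, classed by r2 and efficacy.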
# Numbers without * were called inactive; u = inconclusive; x = no result shown; [ ] = remark or other dose. Unless noted, calls follow the shape of the dose curve; as a rule, active = well fitted curve in the direction sought with a large enough effect; inconclusive = small, poorly fitted or top-dose-only effect, or another doubt; inactive = no such curve, though single readings can be large; an effect the other way counts as inactive or inconclusive.
SMILES,HT1080NT lethal,HepG2 viability,TGFb inhibitor,IL1B secr inh,Giardia killer,HT1080 IDH1KD tx
O=C1OCCC1Sc1nnc(-c2cccc(Br)c2)o1 (stereo unspecified),4.0%,-24.5%,-5.6%,14.9,-8.6,7.9%
COc1ccc(CC(=O)N/N=C/c2ccc(Cl)s2)cc1OC,-10.1%,-10.9%,-21.6%,-20.9,18.0,-12.1%
CN(C)C(CNC(=O)c1ccc(Cl)c(S(=O)(=O)N2CCCCCC2)c1)c1ccccc1 (stereo unspecified),-14.4%,-25.3%,u,-59.4*,-8.0,-13.2%
O=C(N1CCN(Cc2ccc3c(c2)OCO3)CC1)C12CC3CC(CC(C3)C1)C2,4.8%,-34.2%,-8.6%,-84.5*,8.6,-2.9%
Nc1cc(-c2ccc(Br)cc2)nn1S(=O)(=O)c1cccc2nsnc12,-14.5%,-44.7%,u,-64.7*,16.0,u
O=C(Cc1cccc2ccccc12)NNC(=O)Nc1cccc(Cl)c1,16.4µM*,-22.4%,2.9%,-30.0,-5.6,u
Oc1cccc(/C=N\Nc2nncc(-c3ccccc3)n2)c1,-17.1%,-16.2%,-16.7%,-61.9*,10.9,-3.7%
CCN1CCN(c2ccc(S(=O)(=O)N3CCCCC3)cc2NC(=O)/C=C/c2ccc([N+](=O)[O-])cc2)CC1,u,-46.7%,-27.4%,-98.5*,13.8,16.4µM*
Nc1nc(-c2ccccc2)cc(C(F)(F)F)n1,9.1%,-2.8%,-3.5%,10.4,-5.2,-19.2%
Cc1ccc(N(CC(=O)N2CCN(c3cc(Cl)ccc3C)CC2)S(=O)(=O)c2c(C)noc2C)cc1,x,-43.9%,u,x,x,x
O=C(N/N=C/C(Cl)=C/c1ccccc1)c1cnccn1,-1.7%,-0.6%,0.0%,-18.5,-6.0,-0.3%
O=C(Nc1ccc2c(c1)OCO2)c1cc(-c2ccncc2)nc2ccccc12,18.4µM*,2.6%,u,6.1,18.3,18.4µM*
COC(=O)c1ccc(NC(=O)CSc2cn(CC(=O)N3CCCCC3)c3ccccc23)cc1,x,-17.6%,5.62µM*,x,x,x
COc1ccc(C(NC(C)=O)c2ccc3cccnc3c2O)c(OC)c1 (stereo unspecified),u,-7.2%,-13.2%,111.1,3.3,6.51µM*
c1ccc2sc(Sc3ncnc4sccc34)nc2c1,-24.5%,-54.9%,u,-78.7*,6.6,u
COC(=O)c1cc(S(=O)(=O)N2CCN(c3ccccc3F)CC2)c[nH]1,-1.3%,-5.1%,-9.9%,25.9,17.3,-21.9%
COc1ccc(CN(C)C(=O)c2cccc(NC(=O)CC3SC(N4CCCCC4)=NC3=O)c2)c(OC)c1 (stereo unspecified),u,-12.9%,-27.8%,-54.9*,-20.6,-26.8%
COC(=O)[C@]1(Cc2ccccc2)N[C@H](CN(C)C(=O)Nc2ccc(Cl)cc2)[C@@H]2C(=O)N(Cc3ccccc3)C(=O)[C@@H]21,-3.4%,-29.2%,u,-64.5*,-11.9,-1.3%
C[C@H]1CN([C@@H](C)CO)C(=O)c2cccc(NC(=O)c3cnccn3)c2O[C@@H]1CN(C)C(=O)Nc1ccc2c(c1)OCO2,12.4%,-15.3%,-8.2%,14.5,8.6,10.4%
CCOc1ccc(S(=O)(=O)c2c(C(=O)c3ccc(C)cc3)cnc3cc4c(cc23)OCCO4)cc1,-1.5%,-5.8%,2.8%,u,-1.9,10.1%
CC1CN(S(=O)(=O)c2cc(C(=O)NCc3ccncc3)ccc2Cl)CC(C)O1 (stereo unspecified),-0.6%,-1.3%,3.2%,7.4,8.2,-0.5%
Cc1ccc(-n2[nH]c(C)c(C=Nc3ccc(Br)cn3)c2=O)cc1,-1.7%,-20.6%,0.8%,20.9,-13.5,-14.2%
CCOc1ccccc1C(=O)Nc1cccc(-c2ccc(N3CCOCC3)nn2)c1,-4.9%,-25.9%,2.3%,-62.3*,-4.7,-0.5%
COc1cc(/C=N/NC(=O)c2ccc(CSc3nc4ccccc4[nH]3)cc2)cc(OC)c1OC,-7.4%,-10.7%,-8.5%,5.7,7.7,-18.9%
O=C1NC(=S)S/C1=C/c1ccc(N2CCOCC2)o1,-18.4%,-34.6%,-2.8%,12.2,-14.6,-28.7%
SMILES,HT1080NT lethal,HepG2 viability,TGFb inhibitor,IL1B secr inh,Giardia killer,HT1080 IDH1KD tx
CCCCN(C(=O)c1cc(-c2ccc(F)cc2)nc2ccccc12)c1c(N)n(CCCC)c(=O)[nH]c1=O,-4.2%,-4.1%,-0.3%,-69.7*,-15.8,-2.0%
COc1ccc(C(=O)/C=C/c2ccsc2)cc1CSCC(=O)O,-7.7%,-23.1%,0.5%,-68.6*,9.2,-2.3%
O=C(O)c1ccc(Oc2nc3ccccc3s2)cc1,-8.7%,-23.6%,11.8%,-0.6,10.1,-7.2%
CCOC(=O)c1[nH]c(C)c(CCC(=O)NCc2ccc(OC)cc2)c1C,x,1.5%,19.5%,x,x,x
CCCCCc1c(-c2ccc(F)cc2F)ncn1CCc1ccccc1OC,u,x,x,-99.9*,x,u
O=C(CSCC(=O)NN=Cc1ccccc1O)NN=Cc1ccccc1O,u,-9.6%,-20.9%,37.5,6.1,20.6µM*
O=S(=O)(Nc1nc(-c2sccc2Cl)cs1)c1cc(Cl)ccc1Cl,-15.5%,-91.6%,11.2µM*,35.3,7.4,-27.9%
CC(C)NC(=O)C1CCN(C(=O)c2cc3sccc3n2Cc2ccc(F)cc2)CC1,-24.6%,-22.8%,-24.6%,-81.3*,2.2,4.8%[9.24 µM]
CCn1c(N2CCN(CC(=O)c3c(C)n(C)c4ccccc34)CC2)nc2c1c(=O)[nH]c(=O)n2C,-18.0%,-5.1%,0.0%,-70.7*,1.7,-13.9%
COC(=O)C1=C(C)Nc2nnnn2C1c1ccccc1Cl (stereo unspecified),7.2%,-3.9%,-3.8%,18.6,4.7,3.0%
CCCN1C(=O)C(O)(CC(=O)c2ccc(C(C)C)cc2)c2ccccc21 (stereo unspecified),x,-25.6%,x,x,x,x
CC(C)NC(=O)CSc1nccc(-c2cccs2)n1,2.7%,1.4%,-27.5%,0.0,-6.8,11.0%
COC(=O)C1=C(C)N(Cc2ccccc2)C(=NCc2cccc(C(F)(F)F)c2)N[C@H]1c1cccc(C(F)(F)F)c1,u,17.8µM*,10µM*,-101.3*,-6.4,u
CCN1C(=O)[C@H]2[C@@H](c3ccc(-c4ccc(F)cc4)c(OC)c3)N[C@@](Cc3ccccc3)(C(=O)OC)[C@H]2C1=O,3.1%,-5.3%,0.3%,-61.8*,12.4,5.4%
COc1ccc(S(=O)(=O)N(CC(=O)Nc2ccccc2C(=O)N2CCOCC2)c2ccc(F)cc2)cc1,-7.3%,10.6%,26.1%,11.1,1.2,-7.0%

# Source: PubChem BioAssay (National Center for Advancing Translational Sciences (NCATS))
